Values joined by “and” are separate entries in the source; they are usually repeats but may differ in a detail not shown here. Identical values can stand only once. The panel holds about 83,000 compounds, 20% with a hit somewhere; the sample as a whole holds those more often.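 Cell lines were cultured in 96-well plates, exposed to a single compound concentration, and assessed for percent growth 48 hours later.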 Active and inactive are the calls of the source. How the source made its calls: active means growth percent below 10; inactive means the rest.
How the values were obtained:
Experiment in all cases: NCI-60 one-dose screen, 48 h (100 = growth as untreated, 0 = no growth, -100 = all killed)
Conditions in all cases: 10 µM unless noted
SK-MEL-2 melanoma = test system: SK-MEL-2 melanoma
EKVX NSCLC = test system: EKVX NSCLC
SN12C renal = test system: SN12C renal
UO-31 renal = test system: UO-31 renal
TK-10 renal = test system: TK-10 renal
ACHN renal = test system: ACHN renal
CAKI-1 renal = test system: CAKI-1 renal
A498 renal = test system: A498 renal
CCRF-CEM leukemia = test system: CCRF-CEM leukemia
MOLT-4 leukemia = test system: MOLT-4 leukemia
SR leukemia = test system: SR leukemia
RPMI-8226 leukemia = test system: RPMI-8226 leukemia
OVCAR-8 ovarian = test system: OVCAR-8 ovarian
SK-OV-3 ovarian = test system: SK-OV-3 ovarian
IGROV1 ovarian = test system: IGROV1 ovarian
OVCAR-3 ovarian = test system: OVCAR-3 ovarian
HS 578T breast = test system: HS 578T breast
NCI/ADR-RES ovarian = test system: NCI/ADR-RES ovarian
OVCAR-5 ovarian = test system: OVCAR-5 ovarian
OVCAR-4 ovarian = test system: OVCAR-4 ovarian

Measured: growth

CN(C)C(=O)SC1=C(c2c(Cl)cccc2Cl)C(=O)c2ccccc21
inactive: SK-MEL-2 melanoma 136% | SN12C renal 82.3% | A498 renal 115% | OVCAR-8 ovarian 51.7% | SK-OV-3 ovarian 110% | IGROV1 ovarian 119% | HS 578T breast 21.4% | NCI/ADR-RES ovarian 99.1%
active: EKVX NSCLC 0.799% | UO-31 renal -34.4% | TK-10 renal -43.7% | ACHN renal -43.2% | CAKI-1 renal -28.9% | CCRF-CEM leukemia 0.862% | MOLT-4 leukemia -22.5% | SR leukemia -36.3% | RPMI-8226 leukemia -2.59% | OVCAR-3 ovarian -81.5%

N#Cc1ccc([N+](=O)[O-])o1
inactive: SK-MEL-2 melanoma 91% | EKVX NSCLC 105% | SN12C renal 106% | UO-31 renal 92.6% | TK-10 renal 108% | ACHN renal 104% | CAKI-1 renal 104% | A498 renal 98.5% | CCRF-CEM leukemia 102% | MOLT-4 leukemia 99.5% | SR leukemia 104% | RPMI-8226 leukemia 107% | OVCAR-8 ovarian 89.9% | OVCAR-5 ovarian 107% | OVCAR-4 ovarian 107% | SK-OV-3 ovarian 96.4% | IGROV1 ovarian 109% | OVCAR-3 ovarian 118% | HS 578T breast 100% | NCI/ADR-RES ovarian 114%

Nc1ncnc2c1ncn2C1OC(CO)C(O)C1O (stereo not drawn)
inactive: SK-MEL-2 melanoma 144% and 67.2% and 121% | EKVX NSCLC 116% and 88.3% and 105% | SN12C renal 103% and 90.3% and 97.5% | UO-31 renal 92.9% and 76.6% and 90.3% | TK-10 renal 114% and 106% and 118% | ACHN renal 111% and 84.1% and 98.9% | CAKI-1 renal 103% and 109% and 94.5% | A498 renal 123% and 107% and 128% | CCRF-CEM leukemia 96.7% and 119% and 105% | MOLT-4 leukemia 102% and 111% and 109% | SR leukemia 98.7% and 21% and 87.3% | RPMI-8226 leukemia 101% and 77.5% and 112% | OVCAR-8 ovarian 93.5% and 56% and 105% | OVCAR-5 ovarian 122% and 127% | SK-OV-3 ovarian 104% and 100% | IGROV1 ovarian 109% and 104% | OVCAR-3 ovarian 116% and 89.8% and 108% | HS 578T breast 125% and 77.9% | NCI/ADR-RES ovarian 110% and 72%

C=CCOc1ccc(N=NC(C#N)C#N)cc1
inactive: SK-MEL-2 melanoma 87.3% | EKVX NSCLC 92.6% | SN12C renal 85.7% | UO-31 renal 41.4% | TK-10 renal 62.6% | ACHN renal 36% | CAKI-1 renal 25.6% | A498 renal 76% | CCRF-CEM leukemia 13.6% | MOLT-4 leukemia 19.5% | OVCAR-8 ovarian 86.9% | OVCAR-5 ovarian 93.8% | OVCAR-4 ovarian 31.6% | IGROV1 ovarian 53.3% | HS 578T breast 88.6% | NCI/ADR-RES ovarian 103%
active: SR leukemia 8.51% | RPMI-8226 leukemia 2.95%

O[C@H]1[C@H]2c3cc4c(cc3CN3CCC(=C[C@@H]1O)[C@H]23)OCO4
inactive: SK-MEL-2 melanoma 24.5% | EKVX NSCLC 37.2% | SN12C renal 18.8% | UO-31 renal 33% | TK-10 renal 54.1% | CAKI-1 renal 28.1% | A498 renal 51.4% | CCRF-CEM leukemia 23.6% | SR leukemia 32.7% | RPMI-8226 leukemia 23.1% | OVCAR-8 ovarian 26.7% | OVCAR-4 ovarian 16.5% | SK-OV-3 ovarian 22% | IGROV1 ovarian 40.8% | OVCAR-3 ovarian 34.5% | HS 578T breast 42.7% | NCI/ADR-RES ovarian 19.1%
active: ACHN renal 9.15% | MOLT-4 leukemia 8%

CCN1/C(=C\c2cc[n+](CC)c3ccccc23)C=Cc2ccccc21
inactive: EKVX NSCLC 15.8% | UO-31 renal 11.4% | TK-10 renal 22.3% | ACHN renal 15.2% | CAKI-1 renal 53.9% | CCRF-CEM leukemia 28.1% | MOLT-4 leukemia 13.2% | SR leukemia 15.7% | RPMI-8226 leukemia 12.6% | OVCAR-5 ovarian 11.7% | IGROV1 ovarian 29.8% | OVCAR-3 ovarian 11.8% | HS 578T breast 37.4% | NCI/ADR-RES ovarian 86.9%
active: SK-MEL-2 melanoma 0.604% | SN12C renal 8.57% | A498 renal -20.2% | OVCAR-8 ovarian 9.96% | SK-OV-3 ovarian 3.69%
